Experimental findings from PubChem BioAssay (NCI) are described below.

SMILES strings stand for the structures. “And” between values parts separate entries of the source, which are not always exact repeats. Equal values may be shown once. The panel holds about 79,000 compounds, 15% with a hit somewhere; the sample as a whole holds those more often. Some compounds were tested as several samples or in several runs, with calls that do not always agree. The source made the active and inactive calls. No stated cut-off is given here; in the data, active means growth inhibition above about 70%; inactive means the rest.

A short description of test [1]: NCI Yeast Anticancer Drug Screen. Data for the rad50 strain (AID 155).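 Further: 0% = growth of vehicle-only cultures of the same strain.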 The following applies: S. cerevisiae rad50 strain growth inhibition, stronger effect = higher value. The method in brief:
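DNA repair mutant yeast, compound exposure, growth read-out; inhibition is taken relative to vehicle.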

Test [2] in a line: NCI Yeast Anticancer Drug Screen. Data for the mec2-1 strain (AID 157). The following applies: S. cerevisiae mec2-1 strain, stronger effect = higher value. A digest of the protocol: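 Test agents were screened against the mec2-1 yeast strain, with defined DNA repair or cell cycle alteration. Growth was scored as inhibition against vehicle-only controls.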
Test [3] in a line: NCI Yeast Anticancer Drug Screen. Data for the sgs1 mgt1 strain (AID 161).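 Further: 0% = growth of cultures given vehicle only.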 As to conditions: S. cerevisiae sgs1 mgt1 strain, stronger effect = higher value. A digest of the protocol:
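Genetically altered yeast, compound exposure, growth inhibition relative to vehicle.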

Test [4] is described as follows: NCI Yeast Anticancer Drug Screen. Data for the cln2 rad14 strain (AID 165).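 Further: 0% = growth equal to vehicle treated cultures.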 The following applies: S. cerevisiae cln2 rad14 strain, stronger effect = higher value. The method in brief: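 Growth of compound-exposed yeast (cln2 rad14 genotype) measured and expressed as inhibition relative to vehicle.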
A short description of test [5]: NCI Yeast Anticancer Drug Screen. Data for the bub3 strain (AID 167). The following applies: S. cerevisiae bub3 mutant strain, stronger effect = higher value. The method in brief: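 In this screen, a yeast mutant lacking normal mitotic checkpoint function is challenged with compound. Relative growth versus vehicle gives the inhibition value.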
The nature of test [6]: NCI Yeast Anticancer Drug Screen. Data for the mlh1 rad18 strain (AID 175). As to conditions: S. cerevisiae mlh1 rad18 strain growth inhibition, stronger effect = higher value. A digest of the protocol:
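In this whole-cell yeast screen, a strain with altered DNA damage repair is challenged with compound, and its growth is measured against matched vehicle-treated controls.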

Setting [7] is: at 5.0 µM (retest, dose inferred, filed as 0.5).
Setting [8] is: at 50.0 µM (retest, dose inferred, filed as 5.0).

As to `CCn1c(-c2c(Cl)cc(O)cc2Cl)cc2c(Cl)cc(O)cc21`, the growth inhibition was 64% (inactive) in test [1] (setting [7]); 99% (active) in test [1] (setting [8]); 98.1% (active) in test [1] (at 50.0 µM); 97% (active) in test [2] (setting [7]); 99% (active) in test [2] (setting [8]); 99% (active) in test [2] (at 50.0 µM). Also, the growth inhibition was 17% (inactive) in test [3] (setting [7]); 98% (active) in test [3] (setting [8]); 98.5% (active) in test [3] (at 50.0 µM); 13% (inactive) in test [4] (setting [7]); 98% (active) in test [4] (setting [8]); 98.5% (active) in test [4] (at 50.0 µM). The growth inhibition was 11% (inactive) in test [5] (setting [7]); 96% (active) in test [5] (setting [8]); 98% (active) in test [5] (at 50.0 µM); 22% (inactive) in test [6] (setting [7]); 94% (active) in test [6] (setting [8]); 98.6% (active) in test [6] (at 50.0 µM).
On to `O=c1ccn(C2CC(O)C(COC(c3ccccc3)(c3ccccc3)c3ccccc3)O2)c(=O)[nH]1` (stereo unspecified), for which the growth inhibition in test [1] (setting [7]) was 1% (inactive) and 22% (inactive); in test [1] (setting [8]), 99% (active); in test [1] (at 50.0 µM) it was 49.5% (inactive) and 40.2% (inactive); in test [2] (setting [7]), 6% (inactive) and 7% (inactive); in test [2] (setting [8]) it was 100% (active) and 99% (active); in test [2] (at 50.0 µM), 98% (active) and 53% (inactive). The growth inhibition was -1% (inactive) in test [3] (setting [7]); 100% (active) and 54% (inactive) in test [3] (setting [8]); 42.5% (inactive) and 52.7% (inactive) in test [3] (at 50.0 µM); 8% (inactive) and 5% (inactive) in test [4] (setting [7]); 99% (active) in test [4] (setting [8]); 97.7% (active) and 56% (inactive) in test [4] (at 50.0 µM). Besides, the growth inhibition in test [5] (setting [7]) was 7% (inactive) and 1% (inactive); in test [5] (setting [8]) it was 99% (active) and 98% (active); in test [5] (at 50.0 µM) it was 99.5% (active) and 16.2% (inactive); in test [6] (setting [7]) it was 13% (inactive); in test [6] (setting [8]), 99% (active) and 98% (active); in test [6] (at 50.0 µM), 41.9% (inactive) and 51.7% (inactive).
`O=Cc1cc([N+](=O)[O-])cc(CCl)c1O`: the growth inhibition in test [1] (setting [7]) was -119% (inactive); in test [1] (setting [8]), 26% (inactive); in test [1] (at 50.0 µM) it was 20.7% (inactive); in test [2] (setting [7]), -52% (inactive); in test [2] (setting [8]) it was -31% (inactive); in test [2] (at 50.0 µM), 13.2% (inactive). Further, the growth inhibition is -59% (inactive) in test [3] (setting [7]); -8% (inactive) in test [3] (setting [8]); 15.2% (inactive) in test [3] (at 50.0 µM); -58% (inactive) in test [4] (setting [7]); -17% (inactive) in test [4] (setting [8]); 20.1% (inactive) in test [4] (at 50.0 µM). In addition, the growth inhibition is -71% (inactive) in test [5] (setting [7]); -32% (inactive) in test [5] (setting [8]); -6.45% (inactive) in test [5] (at 50.0 µM); -123% (inactive) in test [6] (setting [7]); -28% (inactive) in test [6] (setting [8]); 27.9% (inactive) in test [6] (at 50.0 µM).
Consider `CCCCN(C(=O)CCl)c1ccccc1`, for which the growth inhibition was 2% (inactive) in test [1] (setting [7]); 13% (inactive) in test [1] (setting [8]); 50.3% (inactive) in test [1] (at 50.0 µM); -1% (inactive) in test [2] (setting [7]); 9% (inactive) in test [2] (setting [8]); 19.1% (inactive) in test [2] (at 50.0 µM). The growth inhibition in test [3] (setting [7]) is -4% (inactive); in test [3] (setting [8]) it was 3% (inactive); in test [3] (at 50.0 µM) it was 54.2% (inactive); in test [4] (setting [7]), 1% (inactive); in test [4] (setting [8]), 5% (inactive); in test [4] (at 50.0 µM), 20% (inactive). In addition, the growth inhibition was -9% (inactive) in test [5] (setting [7]); -16% (inactive) in test [5] (setting [8]); 34.9% (inactive) in test [5] (at 50.0 µM); 0% (inactive) in test [6] (setting [7]); 10% (inactive) in test [6] (setting [8]); 73.7% (active) in test [6] (at 50.0 µM).
In the case of `Clc1cc(Cl)c(Cl)nn1`, the growth inhibition in test [1] (setting [7]) is 13% (inactive); in test [1] (setting [8]), 83% (active); in test [1] (at 50.0 µM) it was 59.6% (inactive) and 86% (active); in test [2] (setting [7]) it was 3% (inactive); in test [2] (setting [8]) it was 38% (inactive); in test [2] (at 50.0 µM), 2.1% (inactive) and 44.9% (inactive). The growth inhibition in test [3] (setting [7]) is -1% (inactive); in test [3] (setting [8]) it was 24% (inactive); in test [3] (at 50.0 µM) it was 3.1% (inactive) and 15.5% (inactive); in test [4] (setting [7]), -8% (inactive); in test [4] (setting [8]), 25% (inactive); in test [4] (at 50.0 µM), -7.45% (inactive) and 16.4% (inactive). In addition, the growth inhibition is 6% (inactive) in test [5] (setting [7]); 48% (inactive) in test [5] (setting [8]); 18.6% (inactive) and 60.8% (inactive) in test [5] (at 50.0 µM); 1% (inactive) in test [6] (setting [7]); 45% (inactive) in test [6] (setting [8]); 15.8% (inactive) and 25% (inactive) in test [6] (at 50.0 µM).
As for `O=C1OC2=C(c3ccccc3)CCCC2C1=O` (stereo unspecified), the growth inhibition is -1% (inactive) in test [1] (setting [7]); 88% (active) in test [1] (setting [8]); 83% (active) and -7.3% (inactive) in test [1] (at 50.0 µM); 3% (inactive) in test [2] (setting [7]); 89% (active) in test [2] (setting [8]); 78.5% (active) and 4.7% (inactive) in test [2] (at 50.0 µM). Besides, the growth inhibition in test [3] (setting [7]) was 1% (inactive); in test [3] (setting [8]), 69% (inactive); in test [3] (at 50.0 µM), 93.8% (active) and -3.3% (inactive); in test [4] (setting [7]) it was -3% (inactive); in test [4] (setting [8]), 94% (active); in test [4] (at 50.0 µM) it was 92.5% (active) and 0.1% (inactive). Further, the growth inhibition in test [5] (setting [7]) was 0% (inactive); in test [5] (setting [8]), 93% (active); in test [5] (at 50.0 µM) it was 85.4% (active) and -6.2% (inactive); in test [6] (setting [7]), 0% (inactive); in test [6] (setting [8]), 93% (active); in test [6] (at 50.0 µM) it was 91.7% (active) and 3.8% (inactive).
On to `NNc1c2ccccc2nc2ccccc12`, for which the growth inhibition in test [1] (setting [7]) is 9% (inactive); in test [1] (setting [8]) it was 79% (active); in test [1] (at 50.0 µM), 21.1% (inactive) and 95.8% (active); in test [2] (setting [7]), 6% (inactive); in test [2] (setting [8]) it was 43% (inactive); in test [2] (at 50.0 µM), 18.4% (inactive) and 85.8% (active). The growth inhibition in test [3] (setting [7]) is 1% (inactive); in test [3] (setting [8]), 47% (inactive); in test [3] (at 50.0 µM), -10% (inactive) and 94% (active); in test [4] (setting [7]), 4% (inactive); in test [4] (setting [8]), 38% (inactive); in test [4] (at 50.0 µM), -19.1% (inactive) and 92.5% (active). The growth inhibition in test [5] (setting [7]) is -5% (inactive); in test [5] (setting [8]) it was 48% (inactive); in test [5] (at 50.0 µM) it was -21.5% (inactive) and 93.5% (active); in test [6] (setting [7]) it was 2% (inactive); in test [6] (setting [8]), 86% (active); in test [6] (at 50.0 µM), 8.4% (inactive) and 96.8% (active).
